# The full list was thinned out, with the strongest signals kept by preference.
# B1: PA-IL (Pseudomonas aeruginosa), Q05097 (protein)
# chain: MAWKGEVLANNEAGQVTSIIYNPGDVITIVAAGWASYGPTQKWGPQGDREHPDQGLICHDAFCGALVMKIGNSGTIPVNTGLFRWVAPNNVQGAITLIYNDVPGTYGNNSGSFSVNIGKDQS
# Legend:
# Experiment in all cases: glycan array binding signal (z-score within array); higher = stronger binding
# Settings in all cases: glycan notation: IUPAC condensed, linker removed
# [1] = target: Fuc(a1-2)Gal(b1-4)GlcNAc(b1-2)[Fuc(a1-2)Gal(b1-4)GlcNAc(b1-4)]Man(a1-3)[Fuc(a1-2)Gal(b1-4)GlcNAc(b1-2)Man(a1-6)]Man(b1-4)GlcNAc(b1-4)GlcNAc
# Method in brief: (§1)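 From the Consortium for Functional Glycomics database, 3228 arrays were curated, keeping only those whose protein sequence was available. Binding is given as a within-array Z-score averaged across arrays sharing a protein sequence and across linkers. Negative Z-scores can be read as non-binding.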
# [2] = target: Fuc(a1-2)Gal(b1-4)GlcNAc(b1-6)GalNAc
# Method in brief: as §1
# [3] = target: Fuc(a1-2)Gal(b1-4)[Fuc(a1-3)]GlcNAc(b1-2)[Fuc(a1-2)Gal(b1-4)[Fuc(a1-3)]GlcNAc(b1-4)]Man(a1-3)[Fuc(a1-2)Gal(b1-4)[Fuc(a1-3)]GlcNAc(b1-2)Man(a1-6)]Man(b1-4)GlcNAc(b1-4)GlcNAc
# Method in brief: as §1
# [4] = target: Fuc(a1-2)Gal(b1-4)[Fuc(a1-3)]GlcNAc(b1-3)Gal(b1-4)[Fuc(a1-3)]GlcNAc(b1-3)Gal(b1-4)[Fuc(a1-3)]GlcNAc
# Method in brief: as §1
# [5] = target: Fuc(a1-2)Gal6S(b1-3)GlcNAc
# Method in brief: as §1
# Fuc(a1-2)Gal6S(b1-4)Glc = target: Fuc(a1-2)Gal6S(b1-4)Glc
# Method in brief: as §1
# [6] = target: Fuc(a1-2)[Gal(a1-4)]Gal(b1-4)GlcNAc
# Method in brief: as §1
# [7] = target: Fuc(a1-3)[Gal(b1-4)]GlcNAc
# Method in brief: as §1
# [8] = target: Fuc(a1-3)[Gal(b1-4)]GlcNAc(b1-2)Man
# Method in brief: as §1
# [9] = target: Gal(a1-3)Gal(b1-3)GlcNAc(b1-2)Man(a1-3)[Gal(a1-3)Gal(b1-3)GlcNAc(b1-2)Man(a1-6)]Man(b1-4)GlcNAc(b1-4)GlcNAc
# Method in brief: as §1
# Gal(a1-3)Gal(b1-4)GlcNAc = target: Gal(a1-3)Gal(b1-4)GlcNAc
# Method in brief: as §1
# [10] = target: Gal(a1-3)Gal(b1-4)GlcNAc(b1-2)Man(a1-3)[Gal(a1-3)Gal(b1-4)GlcNAc(b1-2)Man(a1-6)]Man(b1-4)GlcNAc(b1-4)GlcNAc
# Method in brief: as §1
# [11] = target: Gal(a1-3)Gal(b1-4)[Fuc(a1-3)]GlcNAc
# Method in brief: as §1
# [12] = target: Gal(a1-3)[Gal(a1-4)]Gal(b1-4)GlcNAc
# Method in brief: as §1
# [13] = target: Gal(a1-4)Gal(b1-3)GlcNAc(b1-2)Man(a1-3)[Gal(a1-4)Gal(b1-3)GlcNAc(b1-2)Man(a1-6)]Man(b1-4)GlcNAc(b1-4)GlcNAc
# Method in brief: as §1
# Gal(a1-4)Gal(b1-4)GlcNAc = target: Gal(a1-4)Gal(b1-4)GlcNAc
# Method in brief: as §1
# [14] = target: Gal(a1-4)Gal(b1-4)GlcNAc(b1-2)Man(a1-3)[Gal(a1-4)Gal(b1-4)GlcNAc(b1-2)Man(a1-6)]Man(b1-4)GlcNAc(b1-4)GlcNAc
# Method in brief: as §1
# [15] = target: Gal(a1-4)Gal(b1-4)GlcNAc(b1-3)Gal(b1-4)Glc
# Method in brief: as §1
# Gal(a1-4)GlcNAc = target: Gal(a1-4)GlcNAc
# Method in brief: as §1
# [16] = target: Gal(b1-3)Gal(b1-4)GlcNAc(b1-2)Man(a1-3)[Gal(b1-3)Gal(b1-4)GlcNAc(b1-2)Man(a1-6)]Man(b1-4)GlcNAc(b1-4)GlcNAc
# Method in brief: as §1
# [17] = target: Gal(b1-3)GalNAc(b1-3)Gal(a1-4)Gal(b1-4)Glc
# Method in brief: as §1
# [18] = target: Gal(b1-3)GlcNAc(b1-3)Gal(b1-4)Glc
# Method in brief: as §1
# [19] = target: Gal(b1-4)GlcNAc(b1-2)Man(a1-6)[Man(a1-3)]Man(b1-4)GlcNAc(b1-4)GlcNAc
# Method in brief: as §1
# Gal3S(b1-3)GlcNAc = target: Gal3S(b1-3)GlcNAc
# Method in brief: as §1
# [20] = target: Gal3S(b1-3)[Fuc(a1-4)]GlcNAc
# Method in brief: as §1
# [21] = target: GalNAc(b1-3)Gal(a1-4)Gal(b1-4)GlcNAc(b1-3)Gal(b1-4)Glc
# Method in brief: as §1
# GalNAc(b1-4)GlcNAc = target: GalNAc(b1-4)GlcNAc
# Method in brief: as §1
# [22] = target: GlcNAc(a1-4)Gal(b1-4)GlcNAc(b1-3)Gal(b1-4)Glc
# Method in brief: as §1
# [23] = target: GlcNAc(a1-4)Gal(b1-4)GlcNAc(b1-3)Gal(b1-4)[Fuc(a1-3)]GlcNAc(b1-3)Gal(b1-4)[Fuc(a1-3)]GlcNAc
# Method in brief: as §1
# [24] = target: GlcNAc(b1-2)Man(a1-3)[GlcNAc(b1-2)Man(a1-6)]Man(b1-4)GlcNAc(b1-4)[Fuc(a1-6)]GlcNAc
# Method in brief: as §1
# [25] = target: GlcNAc(b1-2)[GlcNAc(b1-6)]Man(a1-6)[GlcNAc(b1-2)Man(a1-3)]Man(b1-4)GlcNAc(b1-4)[Fuc(a1-6)]GlcNAc
# Method in brief: as §1
# [26] = target: GlcNAc(b1-3)Gal(b1-4)GlcNAc(b1-3)GalNAc
# Method in brief: as §1
# [27] = target: GlcNAc(b1-3)[GlcNAc(b1-4)][GlcNAc(b1-6)]GlcNAc
# Method in brief: as §1
# Man(a1-2)Man(a1-3)Man = target: Man(a1-2)Man(a1-3)Man
# Method in brief: as §1
# [28] = target: Neu5Ac(a2-3)Gal(b1-4)GlcNAc(b1-2)Man(a1-3)[GlcNAc(b1-4)][Neu5Ac(a2-3)Gal(b1-4)GlcNAc(b1-2)Man(a1-6)]Man(b1-4)GlcNAc(b1-4)GlcNAc
# Method in brief: as §1
# [29] = target: Neu5Ac(a2-3)Gal(b1-4)GlcNAc(b1-3)Gal(b1-4)[Fuc(a1-3)]GlcNAc
# Method in brief: as §1
# [30] = target: Neu5Ac(a2-3)[GalNAc(b1-4)]Gal(b1-4)Glc
# Method in brief: as §1
# [31] = target: Neu5Ac(a2-6)Gal(b1-4)GlcNAc6S
# Method in brief: as §1
# [32] = target: Neu5Gc(a2-8)Neu5Ac(a2-3)Gal(b1-4)GlcNAc
# Method in brief: as §1
binder,measurement,setting,value
B1,glycan array binding signal (z-score),[1],-0.197
same,glycan array binding signal (z-score),[2],-0.201
same,glycan array binding signal (z-score),[3],-0.185
same,glycan array binding signal (z-score),[4],-0.213
same,glycan array binding signal (z-score),[5],-0.225
same,glycan array binding signal (z-score),Fuc(a1-2)Gal6S(b1-4)Glc,-0.229
same,glycan array binding signal (z-score),[6],5.44
same,glycan array binding signal (z-score),[7],-0.224
same,glycan array binding signal (z-score),[8],-0.233
same,glycan array binding signal (z-score),[9],0.015
same,glycan array binding signal (z-score),Gal(a1-3)Gal(b1-4)GlcNAc,5.08
same,glycan array binding signal (z-score),[10],6.97
same,glycan array binding signal (z-score),[11],5.02
same,glycan array binding signal (z-score),[12],6.55
same,glycan array binding signal (z-score),[13],7.29
same,glycan array binding signal (z-score),Gal(a1-4)Gal(b1-4)GlcNAc,4.79
same,glycan array binding signal (z-score),[14],8.23
same,glycan array binding signal (z-score),[15],5.73
same,glycan array binding signal (z-score),Gal(a1-4)GlcNAc,3.63
same,glycan array binding signal (z-score),[16],7.65
same,glycan array binding signal (z-score),[17],-0.228
same,glycan array binding signal (z-score),[18],-0.228
same,glycan array binding signal (z-score),[19],-0.237
same,glycan array binding signal (z-score),Gal3S(b1-3)GlcNAc,-0.229
same,glycan array binding signal (z-score),[20],-0.225
same,glycan array binding signal (z-score),[21],-0.228
same,glycan array binding signal (z-score),GalNAc(b1-4)GlcNAc,-0.236
same,glycan array binding signal (z-score),[22],-0.23
same,glycan array binding signal (z-score),[23],-0.203
same,glycan array binding signal (z-score),[24],-0.214
same,glycan array binding signal (z-score),[25],-0.217
same,glycan array binding signal (z-score),[26],-0.221
same,glycan array binding signal (z-score),[27],-0.228
same,glycan array binding signal (z-score),Man(a1-2)Man(a1-3)Man,-0.226
same,glycan array binding signal (z-score),[28],-0.244
same,glycan array binding signal (z-score),[29],-0.226
same,glycan array binding signal (z-score),[30],-0.226
same,glycan array binding signal (z-score),[31],-0.228
same,glycan array binding signal (z-score),[32],-0.245

# Source: the supplement of paper PMC8728848
